Measurements reported in PubChem BioAssay (NCI).
About 79,000 compounds went through this panel and 15% of them were active in at least one assay; those are over-represented in the sample as a whole. Activity calls are given as the source filed them. Cut-off read from the data, not from the text of the source: active = growth inhibition above about 70%; inactive = the rest.

Experiments:
[1] = NCI Yeast Anticancer Drug Screen. Data for the rad52 strain (AID 147);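 note: 0% = growth of vehicle-treated control cultures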; conditions: S. cerevisiae rad52 mutant growth inhibition, active compounds read high
Procedure, shortened: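 Compounds are applied to a genetically defined yeast strain lacking normal DNA damage repair, and inhibition of growth is expressed relative to cultures given vehicle only.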

[2] = NCI Yeast Anticancer Drug Screen. Data for the wt1 strain (AID 149);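 note: 0% = growth of vehicle-treated wt1 cultures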; conditions: S. cerevisiae wt1 strain (SPY 50644) growth inhibition, active compounds read high
Procedure, shortened: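 Vehicle-normalised growth inhibition; strain wt1; compound exposure.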

[3] = NCI Yeast Anticancer Drug Screen. Data for the rad50EPP+ strain (AID 151);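 note: 0% = growth of vehicle-treated control cultures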; conditions: S. cerevisiae rad50 mutant strain, active compounds read high
Procedure, shortened: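 Compounds were applied to the rad50EPP+ yeast strain, which bears a defined DNA repair alteration, and growth inhibition was determined relative to vehicle-treated cultures.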

[4] = NCI Yeast Anticancer Drug Screen. Data for the mgt1 strain (AID 153); conditions: S. cerevisiae mgt1 mutant growth inhibition, active compounds read high
Procedure, shortened: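 Strain: mgt1 yeast, one of a set carrying defined DNA damage repair or cell cycle control alterations. Compound-treated growth compared with vehicle.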

[5] = NCI Yeast Anticancer Drug Screen. Data for the rad50 strain (AID 155);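 note: 0% = growth of vehicle-only cultures of the same strain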; conditions: S. cerevisiae rad50 strain growth inhibition, active compounds read high
Procedure, shortened: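 A DNA repair-deficient yeast mutant serves as the test organism; compound-induced growth inhibition is calculated against vehicle-treated cells.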

[6] = NCI Yeast Anticancer Drug Screen. Data for the mec2-1 strain (AID 157); conditions: S. cerevisiae mec2-1 strain, active compounds read high
Procedure, shortened: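 Strain: mec2-1 (DNA repair/cell cycle alteration). Compound exposure, then growth measured; inhibition expressed relative to vehicle.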

[7] = NCI Yeast Anticancer Drug Screen. Data for the rad14 strain (AID 159);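 note: 0% = growth of vehicle-treated control cultures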; conditions: S. cerevisiae rad14 strain growth inhibition, active compounds read high
Procedure, shortened: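 Vehicle-treated cultures served as the baseline for growth inhibition of a DNA repair-mutant yeast strain exposed to each compound.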

[8] = NCI Yeast Anticancer Drug Screen. Data for the sgs1 mgt1 strain (AID 161);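 note: 0% = growth of cultures given vehicle only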; conditions: S. cerevisiae sgs1 mgt1 strain, active compounds read high
Procedure, shortened: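 Genetically altered yeast, compound exposure, growth inhibition relative to vehicle.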

[9] = NCI Yeast Anticancer Drug Screen. Data for the CLN2oe strain (AID 163);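 note: 0% = growth of vehicle-only control cultures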; conditions: S. cerevisiae CLN2oe strain, active compounds read high
Procedure, shortened: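 Growth of a genetically modified yeast strain is measured after compound exposure and compared with cultures given vehicle alone.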

[10] = NCI Yeast Anticancer Drug Screen. Data for the cln2 rad14 strain (AID 165);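 note: 0% = growth equal to vehicle treated cultures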; conditions: S. cerevisiae cln2 rad14 strain, active compounds read high
Procedure, shortened: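 Compounds are applied to the cln2 rad14 yeast strain, and growth is then compared with that of vehicle-treated cultures to give inhibition.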

[11] = NCI Yeast Anticancer Drug Screen. Data for the bub3 strain (AID 167); conditions: S. cerevisiae bub3 mutant strain, active compounds read high
Procedure, shortened: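 Inhibition values come from growth of compound-treated mutant yeast normalised to vehicle-treated controls.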

[12] = NCI Yeast Anticancer Drug Screen. Data for the wt2 strain (AID 169);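 note: 0% = growth of vehicle-treated yeast cultures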; conditions: S. cerevisiae wt2 strain growth inhibition, active compounds read high
Procedure, shortened: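 This strain belongs to a panel of yeast strains with defined genetic alterations in DNA damage repair or cell cycle control. Compounds are applied, and growth inhibition is measured against vehicle-treated cultures.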

[13] = NCI Yeast Anticancer Drug Screen. Data for the mlh1 strain (AID 171);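 note: 0% = growth of vehicle-treated control cultures of the same strain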; conditions: S. cerevisiae mlh1 strain growth inhibition, active compounds read high
Procedure, shortened: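 Growth of the mutant yeast strain after compound exposure, expressed as inhibition relative to vehicle-only controls.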

[14] = NCI Yeast Anticancer Drug Screen. Data for the sgs1 strain (AID 173);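 note: 0% = growth of vehicle-only control cultures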; conditions: S. cerevisiae sgs1 mutant, active compounds read high
Procedure, shortened: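 Growth of a yeast strain bearing a defined genetic alteration is measured after compound treatment. Inhibition is expressed relative to vehicle-only controls.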

[15] = NCI Yeast Anticancer Drug Screen. Data for the mlh1 rad18 strain (AID 175); conditions: S. cerevisiae mlh1 rad18 strain growth inhibition, active compounds read high
Procedure, shortened: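 Read-out is yeast growth inhibition, calculated against vehicle-only controls. The compound was applied to a strain engineered with DNA damage repair alterations.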

[16] = at 5.0 µM (retest, dose inferred, filed as 0.5)
[17] = at 50.0 µM (retest, dose inferred, filed as 5.0)

Measured: growth inhibition

CCOc1ccc(N)c(S)c1
inactive: [1]; at 1.2 µM 1% | [1]; at 3.7 µM 3% | [1]; at 11.0 µM 10% | [2]; at 1.2 µM 0% | [2]; at 3.7 µM 4% | [2]; at 11.0 µM 7% | [2]; at 33.0 µM 38% | [3]; at 1.2 µM 0% | [3]; at 3.7 µM -4% | [3]; at 11.0 µM 10% | [4]; at 1.2 µM 0% | [4]; at 3.7 µM -1% | [4]; at 11.0 µM 6% | [5]; at 1.2 µM 1% | [5]; at 3.7 µM -45% | [5]; [16] 0% | [5]; at 11.0 µM 34% | [6]; at 1.2 µM 0% | [6]; at 3.7 µM 4% | [6]; [16] -1% | [6]; at 11.0 µM 17% | [6]; at 33.0 µM 68% | [7]; at 1.2 µM -2% | [7]; at 3.7 µM -7% | [7]; at 11.0 µM 1% | [7]; at 33.0 µM 54% | [8]; [16] 9% | [9]; at 1.2 µM 0% | [9]; at 3.7 µM -6% | [9]; at 11.0 µM -4% | [9]; at 33.0 µM 4% | [10]; [16] 9% | [11]; at 1.2 µM 0% | [11]; at 3.7 µM 4% | [11]; [16] 1% | [11]; at 11.0 µM 23% | [11]; [17] 27% | [12]; at 1.2 µM -1% | [12]; at 3.7 µM 8% | [12]; at 11.0 µM 3% | [13]; at 1.2 µM 0% | [13]; at 3.7 µM 3% | [13]; at 11.0 µM 10% | [14]; at 1.2 µM -3% | [14]; at 3.7 µM 0% | [14]; at 11.0 µM 18% | [15]; [16] 2%
active: [1]; at 33.0 µM 79% | [1]; at 100.0 µM 97% | [2]; at 100.0 µM 97% | [3]; at 33.0 µM 97% | [3]; at 100.0 µM 96% | [4]; at 33.0 µM 71% | [4]; at 100.0 µM 98% | [5]; at 33.0 µM 88% | [5]; [17] 98% | [5]; at 50.0 µM 93.6% | [5]; at 100.0 µM 97% | [6]; [17] 96% | [6]; at 50.0 µM 91.3% | [6]; at 100.0 µM 98% | [7]; at 100.0 µM 98% | [8]; [17] 97% | [8]; at 50.0 µM 98.2% | [9]; at 100.0 µM 91% | [10]; [17] 98% | [10]; at 50.0 µM 97% | [11]; at 33.0 µM 97% | [11]; at 50.0 µM 98% | [11]; at 100.0 µM 96% | [12]; at 33.0 µM 86% | [12]; at 100.0 µM 97% | [13]; at 33.0 µM 82% | [13]; at 100.0 µM 98% | [14]; at 33.0 µM 97% | [14]; at 100.0 µM 96% | [15]; [17] 98% | [15]; at 50.0 µM 92%

CC1=COC2=C(C)C(=O)C(=O)c3c(C)ccc1c32
inactive: [1]; at 1.2 µM 20% | [1]; at 3.7 µM 23% | [1]; at 11.0 µM 30% | [1]; at 33.0 µM 68% | [2]; at 1.2 µM 30% | [2]; at 3.7 µM 38% | [2]; at 11.0 µM 45% | [3]; at 1.2 µM 2% | [3]; at 3.7 µM 7% | [3]; at 11.0 µM 19% | [3]; at 33.0 µM 42% | [3]; at 100.0 µM 60% | [4]; at 1.2 µM 41% | [4]; at 3.7 µM 28% | [4]; at 11.0 µM 37% | [5]; at 1.2 µM 34% | [5]; at 3.7 µM 39% | [5]; [16] 25% | [5]; at 11.0 µM 53% | [5]; [17] 47% | [6]; at 1.2 µM 43% | [6]; at 3.7 µM 40% | [6]; [16] 36% | [6]; at 11.0 µM 48% | [6]; [17] 59% | [7]; at 1.2 µM 10% | [7]; at 3.7 µM 17% | [7]; at 11.0 µM 20% | [8]; [16] 51% | [8]; [17] 67% | [9]; at 1.2 µM 37% | [9]; at 3.7 µM 44% | [9]; at 11.0 µM 36% | [10]; [16] 16% | [10]; [17] 32% | [11]; at 1.2 µM 67% | [12]; at 1.2 µM -19% | [12]; at 3.7 µM -18% | [12]; at 11.0 µM -19% | [12]; at 33.0 µM 6% | [13]; at 1.2 µM 25% | [13]; at 3.7 µM 27% | [13]; at 11.0 µM 47% | [14]; at 1.2 µM 23% | [14]; at 3.7 µM 29% | [14]; at 11.0 µM 35% | [15]; [16] 5%
active: [1]; at 100.0 µM 93% | [2]; at 33.0 µM 77% | [2]; at 100.0 µM 96% | [4]; at 33.0 µM 89% | [4]; at 100.0 µM 94% | [5]; at 33.0 µM 85% | [5]; at 50.0 µM 88.3% | [5]; at 100.0 µM 93% | [6]; at 33.0 µM 80% | [6]; at 50.0 µM 89.2% | [6]; at 100.0 µM 95% | [7]; at 33.0 µM 79% | [7]; at 100.0 µM 95% | [8]; at 50.0 µM 77.5% | [9]; at 33.0 µM 77% | [9]; at 100.0 µM 95% | [10]; at 50.0 µM 77.8% | [11]; at 3.7 µM 70% | [11]; [16] 77% | [11]; at 11.0 µM 84% | [11]; at 33.0 µM 91% | [11]; [17] 82% | [11]; at 50.0 µM 81% | [11]; at 100.0 µM 93% | [12]; at 100.0 µM 91% | [13]; at 33.0 µM 82% | [13]; at 100.0 µM 94% | [14]; at 33.0 µM 80% | [14]; at 100.0 µM 94% | [15]; [17] 71% | [15]; at 50.0 µM 80%

Nc1ccc(N=Nc2ccc(-c3ccc(O)cc3)cc2)c2ccc(S(=O)(=O)O)cc12
active: [3]; at 33.0 µM 79% | [3]; at 100.0 µM 78% | [5]; at 50.0 µM 82.9%
inactive: [1]; at 1.2 µM -3% | [1]; at 3.7 µM 2% | [1]; at 11.0 µM 17% | [1]; at 33.0 µM 39% | [1]; at 100.0 µM 54% | [2]; at 1.2 µM 0% | [2]; at 3.7 µM 1% | [2]; at 11.0 µM 6% | [2]; at 33.0 µM 10% | [2]; at 100.0 µM 15% | [3]; at 1.2 µM 7% | [3]; at 3.7 µM 25% | [3]; at 11.0 µM 67% | [4]; at 1.2 µM 1% | [4]; at 3.7 µM 0% | [4]; at 11.0 µM 3% | [4]; at 33.0 µM 6% | [4]; at 100.0 µM 12% | [5]; at 1.2 µM 1% | [5]; at 3.7 µM 1% | [5]; [16] 8% | [5]; at 11.0 µM 17% | [5]; at 33.0 µM 25% | [5]; [17] 57% | [5]; at 100.0 µM 43% | [6]; at 1.2 µM 2% | [6]; at 3.7 µM 3% | [6]; [16] 15% | [6]; at 11.0 µM 8% | [6]; at 33.0 µM 14% | [6]; [17] 10% | [6]; at 50.0 µM 34.9% | [6]; at 100.0 µM 23% | [7]; at 1.2 µM -1% | [7]; at 3.7 µM -1% | [7]; at 11.0 µM 4% | [7]; at 33.0 µM 11% | [7]; at 100.0 µM 30% | [8]; [16] 1% | [8]; [17] 15% | [8]; at 50.0 µM 19.1% | [9]; at 1.2 µM 1% | [9]; at 3.7 µM 2% | [9]; at 11.0 µM 0% | [9]; at 33.0 µM -1% | [9]; at 100.0 µM -3% | [10]; [16] 45% | [10]; [17] 13% | [10]; at 50.0 µM 47.1% | [11]; at 1.2 µM -1% | [11]; at 3.7 µM -4% | [11]; [16] 9% | [11]; at 11.0 µM -2% | [11]; at 33.0 µM 15% | [11]; [17] 12% | [11]; at 50.0 µM 38.4% | [11]; at 100.0 µM -9%
